The source made the active and inactive calls. How the source made its calls: active means hit-call score of the fitted dose curve at least 0.9, where 1 is the maximum; inactive means score below 0.9.
Legend:
[1] = ATG_CRE_CIS: Attagene CIS-FACTORIAL HepG2 Assay for human cAMP Responsive Element (CRE) binding protein 3 (AID 2282926); conditions: HepG2 CRE cis-reporter, Attagene multiplexed mRNA; actives raise or lower the signal
In short: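 HepG2 cells transiently transfected with a multiplexed reporter library (CRE-driven unit among them) were dosed for 24 h. Reporter mRNA was quantified by RT-PCR, fluorescent labelling, HpaI digestion and capillary electrophoresis, with bidirectional fitting against DMSO baseline.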

[2] = ATG_DR4_LXR_CIS: Attagene CIS-FACTORIAL HepG2 Assay for human Liver X Receptor (LXR), DR4 submotif (AID 2282929); conditions: HepG2 Attagene DR4 cis-reporter, mRNA transcription; actives raise or lower the signal
In short: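 Cells were transfected with multiple reporter transcription units, exposed to chemicals for 24 hours, then lysed for RNA. Reporter mRNA induction was measured by RT-PCR with capillary electrophoresis detection and fitted in both directions relative to DMSO.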

[3] = ATG_AP_2_CIS: Attagene CIS-FACTORIAL HepG2 Assay for human Activator Protein 2 (AP-2) (AID 2282932); conditions: HepG2 AP-2 cis-reporter, Attagene transcription factor profiling; actives raise or lower the signal
In short: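 HepG2, transient MRTU transfection, cis-regulated reporters; 24 h compound exposure; RNA isolated, RT-PCR, 6-FAM labelling, HpaI digest, CE fluorescence. DMSO = negative control/baseline, bidirectional fit.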

[4] = ATG_BRE_CIS: Attagene CIS-FACTORIAL HepG2 Assay for human Bone Morphogenetic Protein (BMP) Response Element (BRE) (AID 2282933); conditions: HepG2 BMP response element reporter, Attagene transcription factor profiling; actives raise or lower the signal
In short: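 Transient MRTU transfection of human HepG2 liver cells; 24 h compound treatment; total RNA isolated, reverse-transcribed, PCR-amplified, 6-FAM labelled, HpaI-cut, capillary electrophoresis. DMSO = negative control/baseline, bidirectional fit.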

[5] = biological target: Transcription factor E2F1 (Homo sapiens) (UniProt Q01094); test: ATG_E2F_CIS: Attagene CIS-FACTORIAL HepG2 Assay for human E2F Transcription Factor 1 (AID 2282935); conditions: HepG2 Attagene cis-reporter, E2F reporter RNA transcripts; actives raise or lower the signal
In short: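 Cis-element reporter mRNA induction in transiently transfected HepG2, 24 h exposure. Activity fitted in both directions relative to DMSO negative control.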

[6] = ATG_E_Box_CIS: Attagene CIS-FACTORIAL HepG2 Assay for human Enhancer Box (E-box) (AID 2282936); conditions: HepG2 E-box cis-reporter transcription, actives raise or lower the signal
In short: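 Cells: HepG2 (human liver), transient MRTU transfection. Exposure 24 h. RNA → oligo(dT) RT → PCR → 6-FAM label → HpaI → CE. Activity fitted both directions relative to DMSO.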

[7] = ATG_M_19_CIS: Attagene CIS-FACTORIAL HepG2 Assay for M19 Transcription Factor (Internal Marker) (AID 2282939); conditions: HepG2 Attagene CIS-FACTORIAL M19 internal marker reporter; actives raise or lower the signal
In short: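 Transfect HepG2 with MRTU reporter library → dose chemical, 24 h → isolate total RNA, reverse-transcribe with oligo(dT) → PCR, 6-FAM label, HpaI cut (2 h, 37 C) → capillary electrophoresis. Bidirectional fit vs DMSO.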

[8] = ATG_Ets_CIS: Attagene CIS-FACTORIAL HepG2 Assay for human Erythroblast Transformation Specific (ETS) (AID 2282941); conditions: HepG2 ETS cis-reporter transcription, actives raise or lower the signal
In short: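 Human HepG2 hepatoma cells were transiently transfected with promoter-driven reporter constructs and treated for 24 hours. Reporter transcripts were quantified by RT-PCR with fluorescent primer extension; bidirectional curve fitting used DMSO as reference.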

[9] = biological target: Hepatocyte nuclear factor 3-beta (Homo sapiens) (UniProt Q9Y261); test: ATG_FoxA2_CIS: Attagene CIS-FACTORIAL HepG2 Assay for human Forkhead box A2 (FOXA2) (AID 2282942); conditions: HepG2 cis-reporter transcription factor activity, 24 h; actives raise or lower the signal
In short: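 Endogenous transcription factor activity was read in HepG2 cells carrying transiently transfected cis-promoter reporter units. After 24 h dosing, reporter mRNA was quantified by RT-PCR and capillary electrophoresis, and values fitted bidirectionally versus DMSO.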

[10] = ATG_FoxO_CIS: Attagene CIS-FACTORIAL HepG2 Assay for human Forkhead box O (FoxO) (AID 2282943); conditions: HepG2 Attagene cis-reporter, FoxO element, mRNA; actives raise or lower the signal
In short: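 HepG2, transient MRTU transfection (cis element, endogenous TFs). Dose 24 h. TriZol RNA → oligo(dT) RT → PCR → 6-FAM primer extension → HpaI cut → CE. Gain/loss vs DMSO.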

[11] = ATG_GATA_CIS: Attagene CIS-FACTORIAL HepG2 Assay for human GATA Binding Protein (AID 2282944); conditions: HepG2 GATA cis-element reporter, Attagene multiplex mRNA; actives raise or lower the signal
In short: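 Transient MRTU transfection, HepG2, 24 h compound exposure. Total RNA → oligo(dT) RT → PCR → 6-FAM primer extension → HpaI cut → CE. Bidirectional fit vs DMSO.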

[12] = ATG_M_32_CIS: Attagene CIS-FACTORIAL HepG2 Assay for M32 Transcription Factor (Internal Marker) (AID 2282949); conditions: HepG2 Attagene cis-factorial M32 reporter, mRNA; actives raise or lower the signal;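 further: background control marker of the multiplexed CIS panel rather than a real target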
In short: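 Fluorescent capillary electrophoresis peaks of HpaI-digested, FAM-labelled RT-PCR reporter products give the signal. Source: transiently transfected human liver HepG2 cells, 24 h after chemical dosing; bidirectional fitting against DMSO.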

[13] = ATG_PXRE_CIS: Attagene CIS-FACTORIAL HepG2 Assay for human Pregnane X Receptor Element (PXRE) (AID 2282957); conditions: HepG2 Attagene CIS-FACTORIAL PXRE reporter, mRNA; actives raise or lower the signal
In short: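 HepG2 cells transiently transfected with cis-regulated multiple reporter transcription units; endogenous factor activity measured as reporter mRNA 24 h after dosing. RT-PCR, fluorescent primer extension, HpaI digestion, capillary electrophoresis; bidirectional fit versus DMSO baseline.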

[14] = ATG_Sox_CIS: Attagene CIS-FACTORIAL HepG2 Assay for human SRY-box transcription factor (SOX) (AID 2282960); conditions: HepG2 Attagene cis-factorial SOX reporter, mRNA; actives raise or lower the signal
In short: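 Transient MRTU transfection of HepG2; 24 h compound incubation; TriZol RNA, oligo(dT) RT, PCR, 6-FAM primer extension, HpaI cut, CE. Bidirectional fit, DMSO = baseline.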

[15] = biological target: Transcription factor Sp1 (Homo sapiens) (UniProt P08047); test: ATG_Sp1_CIS: Attagene CIS-FACTORIAL HepG2 Assay for human Specificity Protein 1 (Sp1) (AID 2282961); conditions: HepG2 Sp1 cis-reporter transcription, actives raise or lower the signal
In short: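 Endogenous Sp1 activity was gauged in human liver HepG2 cells bearing transfected reporter units under a cis-regulating promoter. After 24 h dosing, reporter mRNA was quantified by RT-PCR with capillary electrophoresis, and activity fitted bidirectionally versus DMSO.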

[16] = ATG_SREBP_CIS: Attagene CIS-FACTORIAL HepG2 Assay for human Sterol Regulatory Element Binding (SREBP) (AID 2282962); conditions: HepG2 Attagene cis-factorial SREBP reporter, mRNA; actives raise or lower the signal
In short: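 mRNA induction of transfected cis-promoter reporters in HepG2 cells, 24 h post-dose. Detection: RT-PCR with 6-FAM-labelled products, HpaI digest, capillary electrophoresis. DMSO served as negative control and baseline.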

[17] = biological target: Signal transducer and activator of transcription 3 (Homo sapiens) (UniProt P40763); test: ATG_STAT3_CIS: Attagene CIS-FACTORIAL HepG2 Assay for human Signal Transducer and Activator of Transcription 3 (STAT3) (AID 2282963); conditions: HepG2, Attagene cis-factorial STAT3 reporter transcription; actives raise or lower the signal
In short: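 Endogenous STAT3-responsive cis-element activity was read in transiently transfected HepG2 cells after 24 h treatment. Reporter transcripts were quantified via RT-PCR and capillary electrophoresis, with DMSO as negative control and bidirectional curve fitting.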

[18] = ATG_TA_CIS: Attagene CIS-FACTORIAL HepG2 Assay for human TA Basal Promoter (AID 2282964); conditions: HepG2 Attagene CIS-factorial TA basal promoter reporter; actives raise or lower the signal
In short: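 Read-out: fluorescent reporter-transcript fragments resolved by capillary electrophoresis after RT-PCR and HpaI digestion. Source: HepG2 cells carrying transiently transfected multi-reporter cis constructs, treated 24 h. Endpoint fitted bidirectionally relative to DMSO.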

[19] = ATG_TCF_b_cat_CIS: Attagene CIS-FACTORIAL HepG2 Assay for human T-Cell-Factor with beta-catenin (TCF/b-cat) (AID 2282965); conditions: HepG2 TCF/beta-catenin cis-reporter transcription, actives raise or lower the signal
In short: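 Endogenous transcription factor activity is captured through cis-promoter reporter constructs transiently introduced into human HepG2 liver cells. Induced reporter mRNA is measured after 24 h and fitted bidirectionally relative to DMSO.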

[20] = ATG_TGFb_CIS: Attagene CIS-FACTORIAL HepG2 Assay for human Transforming Growth Factor (TGF) (AID 2282967); conditions: HepG2 Attagene CIS TGFb reporter, mRNA transcription; actives raise or lower the signal
In short: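 Transient MRTU transfection of HepG2 (FuGene 6). Dose 24 h. TriZol RNA, oligo(dT) RT, PCR, 6-FAM primer extension, HpaI cut, CE. Bidirectional fit, DMSO = baseline.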

Measured: AC50

Sequence of Signal transducer and activator of transcription 3 (Homo sapiens) (P40763 whole entry, looked up): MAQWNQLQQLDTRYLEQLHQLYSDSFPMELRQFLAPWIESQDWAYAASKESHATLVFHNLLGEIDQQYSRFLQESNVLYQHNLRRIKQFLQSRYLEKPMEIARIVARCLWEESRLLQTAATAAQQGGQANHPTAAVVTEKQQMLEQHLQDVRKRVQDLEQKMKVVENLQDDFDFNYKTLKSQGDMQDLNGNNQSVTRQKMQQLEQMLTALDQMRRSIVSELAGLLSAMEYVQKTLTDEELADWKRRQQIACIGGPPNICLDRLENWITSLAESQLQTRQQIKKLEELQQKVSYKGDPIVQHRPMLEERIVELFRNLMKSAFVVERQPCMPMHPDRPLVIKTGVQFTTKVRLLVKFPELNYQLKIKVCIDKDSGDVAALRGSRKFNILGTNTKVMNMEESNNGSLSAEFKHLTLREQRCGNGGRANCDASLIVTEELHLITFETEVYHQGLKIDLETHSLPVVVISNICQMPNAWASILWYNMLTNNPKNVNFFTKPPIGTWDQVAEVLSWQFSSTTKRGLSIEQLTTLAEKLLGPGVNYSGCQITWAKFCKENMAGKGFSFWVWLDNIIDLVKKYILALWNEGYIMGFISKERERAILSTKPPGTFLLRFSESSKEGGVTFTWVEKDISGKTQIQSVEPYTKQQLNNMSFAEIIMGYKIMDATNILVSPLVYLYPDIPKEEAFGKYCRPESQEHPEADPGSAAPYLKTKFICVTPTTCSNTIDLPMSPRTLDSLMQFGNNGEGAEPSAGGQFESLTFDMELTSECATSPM
Sequence of Transcription factor E2F1 (Homo sapiens) (Q01094 whole entry, looked up): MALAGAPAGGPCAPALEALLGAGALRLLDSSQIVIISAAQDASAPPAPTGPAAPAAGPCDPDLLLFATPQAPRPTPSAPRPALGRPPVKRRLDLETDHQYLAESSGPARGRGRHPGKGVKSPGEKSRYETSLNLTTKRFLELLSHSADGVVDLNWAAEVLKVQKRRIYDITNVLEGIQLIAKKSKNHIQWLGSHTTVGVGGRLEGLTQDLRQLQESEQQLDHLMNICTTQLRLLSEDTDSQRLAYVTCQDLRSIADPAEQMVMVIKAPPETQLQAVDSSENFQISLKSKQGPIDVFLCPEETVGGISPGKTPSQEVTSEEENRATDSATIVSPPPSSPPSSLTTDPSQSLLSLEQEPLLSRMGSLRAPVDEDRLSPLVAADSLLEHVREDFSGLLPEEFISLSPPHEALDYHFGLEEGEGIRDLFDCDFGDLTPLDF
Sequence of Transcription factor Sp1 (Homo sapiens) (P08047 whole entry, looked up): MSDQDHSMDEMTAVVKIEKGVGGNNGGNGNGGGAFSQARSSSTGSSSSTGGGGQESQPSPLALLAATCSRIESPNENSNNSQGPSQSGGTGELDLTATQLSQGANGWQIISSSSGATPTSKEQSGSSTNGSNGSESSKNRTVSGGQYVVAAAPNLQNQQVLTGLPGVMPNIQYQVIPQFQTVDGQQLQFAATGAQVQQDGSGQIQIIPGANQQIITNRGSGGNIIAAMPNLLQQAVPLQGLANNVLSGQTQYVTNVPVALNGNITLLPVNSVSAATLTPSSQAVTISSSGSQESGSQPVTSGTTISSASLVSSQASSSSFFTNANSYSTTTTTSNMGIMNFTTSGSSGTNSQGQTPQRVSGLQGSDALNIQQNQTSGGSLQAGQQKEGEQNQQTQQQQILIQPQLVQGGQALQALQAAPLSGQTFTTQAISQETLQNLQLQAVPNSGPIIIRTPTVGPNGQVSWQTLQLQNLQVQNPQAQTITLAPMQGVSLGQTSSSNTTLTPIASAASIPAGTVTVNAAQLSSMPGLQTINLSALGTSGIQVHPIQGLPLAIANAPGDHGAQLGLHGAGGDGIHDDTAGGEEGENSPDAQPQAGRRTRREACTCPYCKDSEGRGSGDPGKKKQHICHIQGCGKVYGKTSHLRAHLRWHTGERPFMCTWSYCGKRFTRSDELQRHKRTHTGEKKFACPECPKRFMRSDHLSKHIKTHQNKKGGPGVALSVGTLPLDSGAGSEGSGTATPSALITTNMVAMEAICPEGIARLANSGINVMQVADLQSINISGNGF
Sequence of Hepatocyte nuclear factor 3-beta (Homo sapiens) (Q9Y261 whole entry, looked up): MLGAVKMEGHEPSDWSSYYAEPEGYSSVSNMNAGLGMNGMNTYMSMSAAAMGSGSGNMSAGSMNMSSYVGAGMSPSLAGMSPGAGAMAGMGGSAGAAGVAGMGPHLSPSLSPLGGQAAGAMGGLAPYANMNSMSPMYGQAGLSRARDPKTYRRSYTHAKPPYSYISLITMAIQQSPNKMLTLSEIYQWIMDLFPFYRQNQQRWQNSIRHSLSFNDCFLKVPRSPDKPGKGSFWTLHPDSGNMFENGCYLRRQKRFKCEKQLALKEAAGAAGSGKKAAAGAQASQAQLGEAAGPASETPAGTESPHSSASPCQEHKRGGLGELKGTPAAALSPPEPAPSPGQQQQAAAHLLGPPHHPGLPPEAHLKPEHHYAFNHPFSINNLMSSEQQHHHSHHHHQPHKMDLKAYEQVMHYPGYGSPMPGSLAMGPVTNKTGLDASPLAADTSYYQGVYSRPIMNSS

CCCCCCC1CCOC1=O (stereo not given)
inactive: [1] | [2] | [3] | [4] | [5] | [6] | [7] | [8] | [9] | [10] | [11] | [12] | [14] | [15] | [16] | [17] | [18] | [19] | [20]
active: [13] 100 µM

CC(C)CCCCCCCOP(=O)(Oc1ccccc1)Oc1ccccc1
inactive: [1] | [3] | [4] | [5] | [6] | [7] | [8] | [9] | [10] | [11] | [12] | [14] | [15] | [17] | [18] | [19] | [20]
active: [2] 21.6 µM | [13] 0.408 µM | [16] 27.2 µM

CCC(C)(C)O
inactive: [1] | [2] | [3] | [4] | [5] | [6] | [7] | [8] | [9] | [10] | [11] | [12] | [13] | [14] | [15] | [16] | [17] | [18] | [19] | [20]

CC(C)[C@@H](C(=O)O[C@@H](C#N)c1cccc(Oc2ccccc2)c1)c1ccc(Cl)cc1
inactive: [1] | [3] | [4] | [5] | [6] | [7] | [8] | [9] | [10] | [11] | [12] | [14] | [15] | [16] | [17] | [18] | [19] | [20]
active: [2] 9.57 µM | [13] 0.678 µM

CC(O)CN(CC(C)O)CC(C)O (stereo not given)
inactive: [1] | [2] | [3] | [4] | [5] | [6] | [7] | [8] | [9] | [10] | [11] | [12] | [13] | [14] | [15] | [16] | [17] | [18] | [19] | [20]

CCCC=NO
inactive: [1] | [2] | [3] | [4] | [5] | [6] | [7] | [8] | [9] | [10] | [11] | [12] | [13] | [14] | [15] | [16] | [17] | [18] | [19] | [20]

CC(=O)/C=C/c1ccccc1
inactive: [1] | [3] | [5] | [6] | [7] | [8] | [9] | [10] | [11] | [12] | [15] | [16] | [17] | [18] | [19] | [20]
active: [2] 78.1 µM | [4] 50 µM | [13] 26.4 µM | [14] 56.4 µM

C=CCO
inactive: [1] | [2] | [3] | [4] | [5] | [6] | [7] | [8] | [9] | [10] | [11] | [12] | [13] | [14] | [15] | [16] | [17] | [18] | [19] | [20]
